From PubChem BioAssay (NCI) come the findings set out here.

Test systems include NCI-H23 lung; NCI-H226 lung; HOP-62 NSCLC; NCI-H460 lung; HOP-92 NSCLC; NCI-H522 lung; A549/ATCC NSCLC; 786-0 renal; COLO 205 colon; NCI-H322M lung.
Holding throughout (test): NCI-60 one-dose screen, 48 h (100 = growth as untreated, 0 = no growth, -100 = all killed)
Details in all cases: 10 µM unless noted

About 83,000 compounds went through this panel and 20% of them were active in at least one assay; those are over-represented in the sample as a whole.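 Negative percent growth values reflect cell death: -40 means 40% of the cells present at the start died, and -100 means all died.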 Values without a mark were called inactive. Calls of active or inactive are those of the source. How the source made its calls: active means growth percent below 10; inactive means the rest.

On to `Cn1cc(NC(=O)c2cc(NC(=O)c3ccc(C#Cc4ccccc4)cc3)cn2C)cc1C(=O)NCCCN1CCOCC1`, for which the growth in the test on NCI-H23 lung is 58.9%; in the test with NCI-H226 lung, 69.7%; in the test on HOP-62 NSCLC, 85.4%; in the test on NCI-H460 lung, -15.3% (active); in the test with HOP-92 NSCLC, -11.5% (active); in the test with NCI-H522 lung it was -52.2% (active). For the same molecule, the growth was 33.3% in the test on A549/ATCC NSCLC, -4.75% (active) in the test on 786-0 renal and -78.7% (active) in the test on COLO 205 colon.
With `CC(C)CSc1nc(NCCc2c[nH]c3ccccc23)c(C#N)c(-c2ccc(F)cc2)n1`, the growth is 72.9% in the test on NCI-H23 lung; 44.9% in the test on NCI-H226 lung; 91.2% in the test with NCI-H322M lung; 34.9% in the test on HOP-62 NSCLC; 50.9% in the test on HOP-92 NSCLC; 62.4% with NCI-H522 lung. For the same molecule, the figures for the growth in the test with A549/ATCC NSCLC, in the test on 786-0 renal and with COLO 205 colon were 51.2%, 67.9% and 31.6%, respectively.
As for `COc1cc(/C=C/C(=O)c2ccccc2)ccc1Oc1nc(Nc2ccc(F)cc2)nc(N(C)C)n1`, the growth in the test with NCI-H23 lung was 46.6%; in the test with NCI-H226 lung it was 43%; with NCI-H322M lung, 61.2%; in the test with HOP-62 NSCLC it was 78.4%; with HOP-92 NSCLC, 28.7%; with NCI-H522 lung it was 29.6%. Moreover, the growth with A549/ATCC NSCLC was 52.8%; in the test on 786-0 renal, 39.6%; in the test with COLO 205 colon, 36.2%.
For `CCC(C)(C)c1ccc(OCCCCN2CCN(c3ccncc3)CC2)cc1`, the growth with NCI-H23 lung is 22.1%; in the test on NCI-H226 lung, 39.8%; in the test on HOP-62 NSCLC, 37.4%; in the test on NCI-H460 lung, 24.9%; in the test with HOP-92 NSCLC, 3.82% (active); in the test on NCI-H522 lung, 36%. Also, the growth in the test with A549/ATCC NSCLC was 47.4%; in the test on 786-0 renal, -56.4% (active); in the test with COLO 205 colon it was -81.9% (active).
With `N#Cc1c(-c2ccc(Cl)cc2)nc2n[nH]c(-c3ccc(Cl)cc3)c2c1-c1ccc(C(F)(F)F)cc1`, the growth with NCI-H23 lung is -13.5% (active); with NCI-H226 lung, -30.7% (active); with HOP-62 NSCLC, -24.2% (active); in the test on NCI-H460 lung it was -49.1% (active); in the test with HOP-92 NSCLC, -25.9% (active); with NCI-H522 lung it was -14.8% (active). Further, the growth with A549/ATCC NSCLC is 6.82% (active); in the test on 786-0 renal, -3.14% (active); in the test with COLO 205 colon, -88.5% (active).
For the molecule `Cc1cc(=O)oc2cc(OCCCOc3ccc(/C=C/C(=O)Nc4ccccc4N)cc3)ccc12`, the growth with NCI-H23 lung is 45.2%; with NCI-H226 lung, 18.4%; in the test with HOP-62 NSCLC, 16.7%; with NCI-H460 lung, 14.5%; in the test with HOP-92 NSCLC, 43.4%; in the test on NCI-H522 lung, -13.8% (active). In addition, the growth in the test on A549/ATCC NSCLC was 25.8%; in the test with 786-0 renal, 26.1%; in the test on COLO 205 colon, -53.6% (active).
`COc1ccc(C(=O)/C=C/c2ccc(Cl)c(Cl)c2)cc1S(N)(=O)=O`: the growth in the test with NCI-H23 lung was -23.6% (active); in the test on NCI-H226 lung it was 25.5%; in the test with NCI-H322M lung, 21.3%; with HOP-62 NSCLC, -47.1% (active); in the test on HOP-92 NSCLC it was 31.2%; in the test with NCI-H522 lung, -47.2% (active). Further, the growth is 11.2% with A549/ATCC NSCLC, -94.4% (active) with 786-0 renal and -75.9% (active) in the test on COLO 205 colon.
For `COc1ccc(C(=O)/C=C/c2ccc(OCc3ccccc3)c(OC)c2)cc1OC`, the growth was 27.1% in the test on NCI-H23 lung; 79.1% in the test with NCI-H226 lung; 35.3% in the test on HOP-62 NSCLC; 5.57% (active) in the test on NCI-H460 lung; 38.3% in the test with HOP-92 NSCLC; 11.3% with NCI-H522 lung. Besides, the growth was 14.4% in the test on A549/ATCC NSCLC and 35.9% in the test on 786-0 renal.
In the case of `CCCSc1nc(NCCc2c[nH]c3ccccc23)c(C#N)c(-c2ccc(F)cc2)n1`, the growth is 80.6% in the test with NCI-H23 lung; 32.5% in the test on NCI-H226 lung; 82.9% with NCI-H322M lung; 40.4% in the test on HOP-62 NSCLC; 52.1% in the test with HOP-92 NSCLC; 61.3% in the test with NCI-H522 lung. The growth in the test on A549/ATCC NSCLC is 58.6%; in the test with 786-0 renal, 62.4%; with COLO 205 colon, 44%.
Turning to `CCOc1ccc(C(=O)NC(=S)Nc2ccc(S(N)(=O)=O)cc2)cc1`, the growth is 97.5% [100 µM] in the test on NCI-H23 lung; 97.1% [100 µM] in the test with NCI-H226 lung; 101% [100 µM] with NCI-H322M lung; 102% [100 µM] with HOP-62 NSCLC; 87.9% [100 µM] with HOP-92 NSCLC; 77.5% [100 µM] with NCI-H522 lung. Moreover, the growth with A549/ATCC NSCLC was 101% [100 µM]; in the test with 786-0 renal, 99% [100 µM]; in the test on COLO 205 colon it was 119% [100 µM].
With `C[C@H]1CN(C(=O)c2ccc3c(NNC(=O)c4ccncn4)nc4cc(F)c(F)cc4n23)CCN1`, the growth is 37.5% in the test with NCI-H23 lung; 6.31% (active) in the test with NCI-H226 lung; 18.7% in the test with HOP-62 NSCLC; 6.66% (active) in the test on NCI-H460 lung; 65.4% with HOP-92 NSCLC; 67.9% with NCI-H522 lung. Moreover, the growth in the test with A549/ATCC NSCLC was 19.4%; with 786-0 renal it was -14.4% (active); in the test on COLO 205 colon it was 9.98% (active).
As to `O=C(c1ccc(OCCN2CCOCC2)cc1)C1[C@H](c2ccc(Cl)cc2)[C@@H](c2ccccc2)NC12C(=O)Nc1ccc(Br)cc12` (some centres undefined), the growth was 26.1% in the test with NCI-H23 lung; 44% with NCI-H226 lung; 53.8% in the test with NCI-H322M lung; 60.6% in the test with HOP-62 NSCLC; -15.1% (active) with HOP-92 NSCLC; 10.3% in the test with NCI-H522 lung. The growth with A549/ATCC NSCLC was 17.6%; in the test with 786-0 renal, -4.29% (active); in the test on COLO 205 colon, -39.3% (active).
`CC(C)c1sc(NC(=O)c2cc(NC(=O)c3cc(NC(=O)c4nccn4C)cn3C)cn2C)nc1C(=O)NCCCN(C)C`: the growth is 75.3% with NCI-H23 lung; 71.2% with NCI-H226 lung; 80.1% with HOP-62 NSCLC; 118% in the test on NCI-H460 lung; -0.363% (active) with HOP-92 NSCLC; 38.3% in the test on NCI-H522 lung. Moreover, the growth is 106% with A549/ATCC NSCLC, 104% in the test on 786-0 renal and 69.1% in the test on COLO 205 colon.
Regarding `CC1(C)CC[C@]2(C(=O)Nc3ccc(F)cc3)CC[C@]3(C)C(=CCC4[C@@]5(C)C[C@@H](O)[C@H](O)[C@@](C)(CO)C5CC[C@]43C)C2C1` (some centres undefined), the growth in the test on NCI-H23 lung is 49.8%; in the test with NCI-H226 lung it was 25.5%; with NCI-H322M lung, 72.7%; in the test on HOP-62 NSCLC, 58.6%; with HOP-92 NSCLC it was -1.23% (active); with A549/ATCC NSCLC, 28.5%. For the same molecule, the figures for the growth in the test with 786-0 renal and with COLO 205 colon were 51.1% and 0.244% (active), respectively.
